M4 antag: antagonists of human muscarinic M4 receptor (CHRM4); inhibition, % at 3 µM; actives 0.73% (n = 360,000); P08173; CHO-hM4 cells, ACh EC80, Fluo-8 calcium fluorescence; AID 624125;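 active = inhibition above its plate's cutoff, the mean inhibition of sample wells plus 3 SD, cut at about 27% in these data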
Target sequence (P08173 whole entry, looked up): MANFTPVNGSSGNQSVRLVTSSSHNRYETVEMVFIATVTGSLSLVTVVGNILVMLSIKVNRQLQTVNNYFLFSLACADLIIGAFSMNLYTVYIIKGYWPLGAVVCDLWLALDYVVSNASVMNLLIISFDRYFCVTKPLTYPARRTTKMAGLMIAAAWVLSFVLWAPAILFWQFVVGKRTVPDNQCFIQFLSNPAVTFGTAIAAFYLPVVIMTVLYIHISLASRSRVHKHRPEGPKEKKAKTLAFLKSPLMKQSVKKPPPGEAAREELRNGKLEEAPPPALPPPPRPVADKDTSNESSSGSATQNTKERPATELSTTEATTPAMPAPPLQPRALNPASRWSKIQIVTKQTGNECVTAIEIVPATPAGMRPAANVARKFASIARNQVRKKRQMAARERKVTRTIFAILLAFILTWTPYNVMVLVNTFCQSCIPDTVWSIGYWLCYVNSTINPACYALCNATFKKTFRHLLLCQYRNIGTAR
M4 PAM: CHRM4 positive allosteric modulation. P08173. CHO-K1 hM4/Gqi5, Fluo-8 calcium fluorescence, ACh EC20; 0% = ACh EC20, 100% = maximal ACh. activation, % at 3 µM. actives 0.4% (n = 360,000). AID 624126;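 active = activation above its plate's cutoff, the mean activation of sample wells plus 3 SD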
CHO-K1 Ca PAM: M1 PAM counterscreen hit in parental CHO-K1 cells. ATP EC20, Fluo-8 calcium fluorescence; 0% at ATP EC20, 100% at ATP max. activation, % at 3 µM. actives 0.02% (n = 360,000);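 active = activation above the run cutoff, the mean activation of all test compounds plus 3 SD, cut at about 40% in these data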;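 also: peak over basal fluorescence ratio in a 140 s read after ATP addition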
M4 ag: agonists of human muscarinic M4 receptor (CHRM4); P08173; CHO-K1 hM4/Gqi5, Fluo-8 calcium fluorescence; vehicle 0%, full acetylcholine response 100%; activation, % at 3 µM; actives 0.14% (n = 360,000); AID 624127;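 active = activation above the run mean over all test wells plus 3 SD, cut at about 32% in these data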;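 also: peak over basal fluorescence ratio per well then scaled between controls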
CHO-K1 Ca antag: M1 antagonist counterscreen hit in parental CHO-K1 cells; inhibition, % at 3 µM; ATP-induced calcium, Fluo-8 fluorescence; actives 0.6% (n = 360,000);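 active = inhibition above a per-plate cutoff, the plate's mean sample inhibition plus 3 SD, cut at about 24% in these data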
CHO-K1 Ca ag: M1 agonist counterscreen hit in parental CHO-K1 cells; Fluo-8 calcium fluorescence; scaled to maximal ATP response, vehicle zero; activation, % at 3 µM; actives 0.48% (n = 360,000); AID 602248; in the data active = activation above about 15%;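 also: untransfected CHO-K1 host cells lacking M1 receptor as counterscreen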
A number is an active result; - = inactive; . = no result shown. In the library only some 2% were active in any assay of this set; here they are far more common.

SMILES	M4 antag	M4 PAM	CHO-K1 Ca PAM	M4 ag	CHO-K1 Ca antag	CHO-K1 Ca ag
O=C(NCCO[N+](=O)[O-])c1cccnc1	74	-	-	-	-	-
CCOc1cccc(N(C(=O)c2ccco2)C(C(=O)NC2CCCC2)c2cccnc2)c1 (centres undefined)	-	-	-	-	-	-
CC(C)(C)C(=O)Nc1ccc(S(=O)(=O)Nc2ccccn2)cc1	-	25	-	-	-	-
CC(C)(C)NC(=O)c1ccccc1-c1nc2ccccc2s1	-	-	-	-	-	33.5
Cc1nc2c(c(=O)c3ccccc3n2C)c(=O)n1C1CCCCCC1	-	-	-	-	-	-
C=CCn1c(C)cc(C(=O)CSc2nc3ccccc3c(=O)[nH]2)c1C	-	-	-	-	-	-
CN(C)CCOC(C)(c1ccccc1)c1ccccn1 (centres undefined)	-	-	-	-	-	-
Cc1cc(C)cc(OCC(=O)OCC(=O)Nc2c(C)n(C)n(-c3ccccc3)c2=O)c1	-	-	-	-	-	-
Clc1ccc(SCCOCCN2CCCCC2)cc1	-	-	-	-	-	-
Cc1cc(-c2cccs2)c(C#N)c(=S)[nH]1	-	-	-	-	-	-
COc1ccc(CCN=C(N)NS(=O)(=O)c2ccc(C)cc2)cc1OC	-	-	-	-	-	-
CN(CC(=O)Nc1ccccc1Br)C(=O)c1ccccc1OCc1ccc(Cl)cc1	-	-	-	-	-	-
O=C(Nc1csnn1)OCc1ccccc1	-	-	-	-	-	-
CCCCCC(=O)Oc1cccc(N2C(=O)C3CCCCC3C2=O)c1 (centres undefined)	-	-	-	-	-	-
CCc1cccc2cc3c(N)c(C(=O)Nc4ccc(S(=O)(=O)N5CCCC5)cc4)sc3nc12	-	-	-	-	-	16
CC(=O)c1c(C)[nH]c(C(=O)CN2CCN(S(=O)(=O)c3ccccc3[N+](=O)[O-])CC2)c1C	-	-	-	-	-	18.6
CN1C(=O)c2cccc3c(S(N)(=O)=O)ccc1c23	-	-	-	-	-	16.3
O=C(Nc1cccc(-c2cnc3ccccc3n2)c1)c1cccc(NC(=O)c2ccco2)c1	42	-	-	-	31	-
COc1ccc([N+](=O)[O-])cc1NCc1ccco1	-	-	-	-	-	-
Cc1cccc(N2CCN(C(=O)Cn3sc4nc(C)cc(C)c4c3=O)CC2C)c1 (centres undefined)	54	-	-	-	-	-
Cc1c(-n2c(-c3ccccc3)nc3ccccc3c2=O)c(=O)n(-c2ccccc2)n1C	-	-	-	-	-	20.6
O=C(ONc1ccc(N=NC(=O)c2ccccc2O)cc1)c1ccccc1	-	-	-	-	28.1	-
COc1cccc(N(C(=O)c2ccco2)C(C(=O)NC2CCCC2)c2cccnc2)c1 (centres undefined)	-	-	-	-	24.0	-
CC(C)Cc1ccc(C(C)C(=O)Nc2nccs2)cc1 (centres undefined)	29.7	-	-	34.3	-	16.5
CCn1c(COc2ccc(C)cc2)nc2ccccc21	-	-	-	-	-	-
SMILES	M4 antag	M4 PAM	CHO-K1 Ca PAM	M4 ag	CHO-K1 Ca antag	CHO-K1 Ca ag
CC(C)NC(=O)C1(C)CCCN1C(=O)c1ccccc1Br (centres undefined)	-	-	-	-	-	-
Cc1cccc[n+]1CCCCCCCCCC[n+]1ccccc1C	-	-	-	-	-	-
CC(=O)N1CCN(CC(=O)Nc2cccc(S(=O)(=O)N3CCCCCC3)c2)CC1	-	-	-	-	27	-
COc1ccc(-c2csc(N(CCCN(C)C)C(=O)c3ccc(C)cc3)n2)cc1	49	49	-	-	-	-
COc1ccc(-c2nnc3n2N=C(C)CS3)cc1	-	-	-	-	-	-
COc1ccc(CNCC(O)(c2ccccc2)c2ccc(Cl)cc2)cc1 (centres undefined)	28	-	-	-	-	-
CC(Oc1ccc(C(C)(C)C)cc1)c1ccnc2nc(/N=C/N(C)C)nn12 (centres undefined)	44	-	-	-	-	-
CCn1cc(C(=O)NCCCN2CC(C)CC(C)C2)c(=O)c2cc(S(=O)(=O)N(C)C3CCCCC3)ccc21 (centres undefined)	33	-	-	-	-	-
CCN=C(NCC)SC1CC(=O)N(c2ccc(OC)cc2)C1=O (centres undefined)	-	-	-	-	-	-
Cc1ccc(-c2nn3cnnc3c3ccccc23)cc1C	-	-	-	-	24.3	-
COc1ccccc1C(=O)NC(=O)COC(=O)CCNS(=O)(=O)c1ccccc1	-	-	-	-	-	-
CCOc1ccc(Nc2cc(Nc3ccccc3OCC)nc(C=C(C#N)C#N)n2)cc1	-	-	-	-	-	15.5
CCc1ccc(NC(=S)NCc2cccnc2)cc1	-	-	-	-	-	-
CN1C(=O)c2ccc(NC(=O)c3c(C(=O)O)cccc3[N+](=O)[O-])cc2C1=O	-	-	-	-	-	-
CN1CCN(C2Cc3ccccc3Sc3ccc(Cl)cc32)CC1 (centres undefined)	52.5	-	-	-	-	-
Cn1ccc2c(-c3cccc4ccccc34)cc3c(c21)C1CCC3C1 (centres undefined)	-	-	-	-	38	-
Cn1ccc2c(-c3cncc4ccccc34)cc3c(c21)C1CCC3C1 (centres undefined)	-	-	-	-	-	-
C=CC[n+]1c(/C=C2\C=Cc3cc(C)ccc3N2CC)ccc2ccccc21	32.7	-	-	-	38.1	16.0
O=[N+]([O-])c1ccc(/C=C/C2=NN(c3ccccc3)C(c3ccco3)C2)o1 (centres undefined)	-	-	-	-	39.0	38.4
CCOC(=O)c1csc(-c2snnc2C)n1	-	-	-	-	-	16.7
Cc1cc(/C=C\c2ccc3cc(N(C)C)ccc3[n+]2C)c(C)n1-c1ccccc1	45	-	-	-	35	20
COC(=O)[C@@]1(Sc2ccc(C)cc2)CC(=O)N(C(=O)CCc2ccccc2)[C@@H]1c1ccccc1	-	-	-	-	-	-
COc1ccc(NC(=S)N2CCN(C(=O)c3ccccc3)CC2)cc1	-	-	-	-	-	-
CCOC(=O)c1ccc(-c2c(-c3ccc4c(c3)OCO4)noc2C)cc1F	-	-	-	-	-	-
Fc1ccc(Nc2nnc(C(F)(F)F)s2)cc1Cl	-	-	-	-	41	-

From PubChem
